Source: PubChem
Six1-Eya2 inh = blocks human Six1 binding to Eya2 | Q15475+O00167 | AlphaScreen GST-Six1/His-Eya2 binding, biochemical; hits give low values | activity change, % (test concentration not listed) | 360,000 compounds, 0.56% hits
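Homogeneous AlphaScreen proximity assay pairing GST-Six1 with His-tagged Eya2 (added as 5X mix: 250 nM and 500 nM) in 50 mM Tris pH 8.0, 300 mM NaCl, 1 mM TCEP. Glutathione donor and nickel acceptor beads; 1 h, 37 °C, dark.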
PI5P4K alpha inh = inhibitors of human PI5P4K alpha | max response, % | P48426 | PI5P4Kalpha enzyme, ADP-Glo luminescence, 60 min; hits give low values | 330,000 compounds, 1.2% hits | AID 652105; active = max response of -50% or lower; inconclusive = between -30% and -50%; inactive = -30% or higher; note: value at the top dose of about 77 µM
Target sequence (P48426 whole entry, looked up): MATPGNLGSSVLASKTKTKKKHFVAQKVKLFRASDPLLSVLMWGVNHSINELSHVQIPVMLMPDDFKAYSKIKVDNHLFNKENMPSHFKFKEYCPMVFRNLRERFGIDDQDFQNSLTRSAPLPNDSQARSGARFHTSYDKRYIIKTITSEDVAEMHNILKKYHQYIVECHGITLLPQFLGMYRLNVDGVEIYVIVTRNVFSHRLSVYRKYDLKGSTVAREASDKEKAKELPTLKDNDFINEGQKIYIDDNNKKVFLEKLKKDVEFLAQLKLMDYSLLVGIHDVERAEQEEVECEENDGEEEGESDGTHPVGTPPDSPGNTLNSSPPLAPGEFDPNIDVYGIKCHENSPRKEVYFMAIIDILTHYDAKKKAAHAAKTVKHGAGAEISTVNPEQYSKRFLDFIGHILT
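Quantitative HTS of the MLSMR library against PI5P4Kalpha with substrate. ATP added last at 5 microM final; room temperature, 60 minutes. Remaining ATP depleted, ADP converted and read as luminescence.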
PI4K2A block = blocks human PI4K2A kinase activity. Q9BTU6. purified PI4K2A, ADP-Glo luminescence, 1 h; hits give low values. activity change, negative = inhibition, % at 76.9 µM. 420,000 compounds, 0.13% hits; in the data active = activity change below about -50%; inconclusive = mostly about -30% to -49%
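In this quantitative HTS, ADP production by PI4K2A was quantified luminescently after 1 h at ambient temperature; 100 microM adenosine served as plate-quality control.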
CtBP-E1A inh = CtBP/E1A binding inhibition | AlphaScreen GST-E1A/His-CtBP binding, 1536-well; hits give low values | activity change, % (no concentration beside the values) | 340,000 compounds, 0.49% hits | AID 651724
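Protein mix (5X: 125 nM each GST-E1A, His-CtBP) was incubated with pinned compound 2 h at 37 deg C in dark, in 50 mM Tris pH 8.0 buffer with 300 mM NaCl. Glutathione donor and nickel acceptor beads followed; AlphaScreen signal read after 1 h.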
pAkt inh = Akt phosphorylation inhibition; Neuro2A IGF-stimulated pAkt S473 HTRF, 20 min; hits give low values; activity change, % for hits at 50 µM; AID 651550; 360,000 compounds, 0.32% hits; in the data active = activity change below about -80%; inconclusive = mostly about -51% to -80%
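Neuro2A cells (4,500/well, DMEM with 0.5% FBS) were treated with compound at a single 50 µM final concentration, stimulated with 6 nM IGF for 20 min at 37 °C, and lysed. Phospho-Akt Ser473 was read by HTRF as 665/615 ratio ×10^4.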
Each line names hits and unclear results; the compound was inactive in the other large screens. This is a sample that favours compounds with a hit; in the whole collection about 1.8% have one here. Cut-off read from the data, not from the text of the source, unless noted: active = activity change below about -65%; inconclusive = mostly about -30% to -63%; inactive = weaker than that.

CC(C)N(C(C)C)S(=O)(=O)c1ccc(Cl)nc1	none
O=C(Nc1c(-c2ccc3c(c2)OCO3)[nH][nH]c1=O)c1ccccc1	PI4K2A block -59.9
CC1(c2ccncc2)Nc2ccccc2-c2nc3ccccc3n21 (stereo unspecified)	none (no result: PI5P4K alpha inh)
NC(=O)c1ccc(Oc2cccc3cccnc23)c([N+](=O)[O-])c1	Six1-Eya2 inh inconclusive
CS(=O)(=O)N1CCn2c1nc1ccccc12	none
COc1c(O)cc2oc(-c3ccc(O)cc3)cc(=O)c2c1O	CtBP-E1A inh inconclusive
CCc1nc(N[C@H](C(=O)O)C(C)CC)c2oc3ccccc3c2n1 (stereo partly specified)	none
COc1ccc(CCNC(=O)C2CCCN2C(=O)NC2CCCCC2)cc1OC (stereo unspecified)	none
S=c1[nH]cc(-c2ccccc2)[nH]1	none (no result: CtBP-E1A inh)
O=C(COC(=O)c1c2c(nc3ccccc13)/C(=C/c1ccco1)CC2)NC1CCCC1	PI5P4K alpha inh -71, PI4K2A block inconclusive
CC(C)=CCc1cc(-c2oc3cc(O)cc(O)c3c(=O)c2O)ccc1O	PI5P4K alpha inh -55
Cc1cc(/C=C2\SC(=S)NC2=O)c(C)n1-c1cccc(O)c1	PI5P4K alpha inh -68
CCOc1ccc(NC(=O)Cn2c(=O)c(CNc3ccccc3)cc3cc4c(cc32)OCCO4)cc1	none (no result: Six1-Eya2 inh, PI5P4K alpha inh, CtBP-E1A inh, pAkt inh)
N#CC1=C2SCN(Cc3ccccc3)CN2C(=O)CC1c1cccs1 (stereo unspecified)	PI5P4K alpha inh -59
COC(=O)c1[nH]c2ccc(C)cc2c1NS(=O)(=O)c1ccc(F)c(C)c1	none
C[n+]1c(-c2ccccc2)cc2c(=Cc3ccc([N+](=O)[O-])cc3)c3ccccc3n21	Six1-Eya2 inh inconclusive, PI5P4K alpha inh inconclusive, PI4K2A block inconclusive
CC(Cc1ccccc1)=NNc1ccc([N+](=O)[O-])cc1[N+](=O)[O-]	Six1-Eya2 inh -65, CtBP-E1A inh inconclusive
CCCCOCCCNC(=O)c1c(-c2ccccc2)noc1C	pAkt inh -122%
CCn1c2ccc(C)cc2c2nnc(NN)nc21	none
CCC1(c2ccccc2)NC(=O)N(CC(=O)Nc2ccccc2N2CCCC2)C1=O (stereo unspecified)	CtBP-E1A inh -68.0
CN(C)C(C)(C)C#CC(O)(c1ccccc1)c1ccccc1	none
COc1ccc(Cc2nnc(NC(=O)C3CC(=O)N(CCc4ccc(F)cc4)C3)s2)cc1OC (stereo unspecified)	none
Nn1cnnc1N/N=C/c1ccc(Cl)c([N+](=O)[O-])c1	PI4K2A block -52, CtBP-E1A inh inconclusive
O=C(CCc1ccccc1)NCC(=O)N/N=C/c1ccc(O)cc1O	Six1-Eya2 inh -66 (no result: CtBP-E1A inh)
CC(/C=N/NC(=O)c1cc(-c2ccc(C)o2)[nH]n1)=C\c1ccccc1	none (no result: CtBP-E1A inh)
CCC(=O)NC(c1cccs1)c1ccc2cccnc2c1O (stereo unspecified)	Six1-Eya2 inh -93.2 (no result: CtBP-E1A inh)
Cc1nc(-c2ccc(C(=O)Nc3ccc(F)cc3)cc2)cs1	PI4K2A block inconclusive
Cc1nc(C(F)(F)F)c(C(=O)N/N=C(\N)c2ccccn2)s1	Six1-Eya2 inh -77, CtBP-E1A inh -92
Cc1ccccc1NC(=S)N/N=C/c1ccc(O)cc1O	Six1-Eya2 inh -89, PI5P4K alpha inh inconclusive, CtBP-E1A inh -97
COc1ccc(N/C=C/C(=O)C(F)(F)F)cc1	none
CCCNC(=O)c1ccc2nc(-c3ccccc3)c(-c3ccccc3)nc2c1	pAkt inh -120%
O=C(CSc1ccc(-c2ccccn2)nn1)N1CCCC1	Six1-Eya2 inh -92
CN(C)c1ccc(/C=C(/C#N)C(=O)NCc2ccccc2)o1	none
O=c1cc(-c2ccc(O)cc2)oc2c(C3O[C@H](CO)[C@@H](O)[C@H](O)[C@H]3O)c(O)cc(O)c12 (stereo partly specified)	PI5P4K alpha inh -73
C/C(=N\NC(=O)C1(C)CC1(Br)Br)c1cccc(NC(=O)C2CCC2)c1 (stereo unspecified)	none
CCC1CCCCN1C(=O)CSc1nc2c([nH]c3ccccc32)c(=O)n1-c1cccc(OC)c1 (stereo unspecified)	none (no result: Six1-Eya2 inh, PI5P4K alpha inh, CtBP-E1A inh, pAkt inh)
O=C(O)CC1S/C(=N/N=C/c2ccc(-c3ccc(Cl)c([N+](=O)[O-])c3)o2)NC1=O (stereo unspecified)	none
Cc1cc(-c2csc(NC(=O)c3ccc(C#N)cc3)n2)c(C)n1Cc1ccco1	PI5P4K alpha inh -62, PI4K2A block inconclusive
COc1cc(/C=C/C(=O)O)cc(S(=O)(=O)NNC(=O)c2ccc3c(c2)OCO3)c1OC	none
N/C(=N\NS(=O)(=O)c1ccccc1C(F)(F)F)c1ccccn1	none (no result: CtBP-E1A inh)
CC(C)(C)OC(=O)N1CCCC(C(=O)Nc2ccc(C(=O)NCCc3ccccc3)cc2)C1 (stereo unspecified)	none
CCc1sc(C(=O)Nc2nccs2)cc1C	none
Cc1ccc(C(C#N)c2ccc3c(C(F)(F)F)cc(C(F)(F)F)nc3n2)cc1 (stereo unspecified)	Six1-Eya2 inh inconclusive, CtBP-E1A inh inconclusive
COc1ccccc1CNC(=O)CSc1nn2c(=O)c(C(C)(C)C)nnc2s1	none (no result: CtBP-E1A inh)
Cc1cn2c(N)c(C=C3C=C(Cl)C(=O)C(Cl)=C3)c(=O)nc2s1	PI5P4K alpha inh -78
Cc1sc2nc3ccc(NCc4ccco4)nn3c(=O)c2c1C	Six1-Eya2 inh -66.0, CtBP-E1A inh inconclusive
COc1cc2ccccc2cc1C(=O)OCC(=O)c1c(N)n(C)c(=O)n(C)c1=O	Six1-Eya2 inh inconclusive
COC1=C/C(=C/c2c(N)n3cc(C)sc3nc2=O)C=CC1=O	PI5P4K alpha inh -81
COC(=O)/C(C#N)=C/c1ccc(OC(=O)c2ccccn2)cc1	Six1-Eya2 inh inconclusive, CtBP-E1A inh inconclusive
CN(C)c1ccc(N=Nc2ccccc2C(=O)OCC(=O)NC2CCCC2)cc1	Six1-Eya2 inh -71, CtBP-E1A inh -66
COc1ccc(NC(=S)Nc2ccc(N)c([N+](=O)[O-])c2)cc1	PI4K2A block -53
COc1ccc(/C=N\n2nnc3ccccc32)cc1	PI4K2A block -59
O=C(Cn1c(C(=O)O)cc2ccccc21)c1ccccc1	none
CCc1nc2c(OCc3ccc(C(F)(F)F)cc3)cccn2c1N(C)C(=O)c1ccncc1	none
Cc1onc(-c2ccccc2Cl)c1C(=O)Oc1cc(N)n(S(=O)(=O)c2ccc(F)cc2)n1	Six1-Eya2 inh -81, CtBP-E1A inh inconclusive
O=C(NN=C(c1ccccc1)c1ccccn1)c1ccccc1	Six1-Eya2 inh -68
COc1ccc(-c2c(C)[nH]n3c(=O)c(Cc4ccccc4)c(C)nc23)cc1OC	Six1-Eya2 inh -67, CtBP-E1A inh inconclusive
COc1ccccc1/C=C/C=N/NC(=O)c1cc(-c2ccco2)[nH]n1	PI5P4K alpha inh -72
O=C(O)/C=C\C(=O)Nc1cc(O)ccc1[N+](=O)[O-]	PI5P4K alpha inh -75
